These results are taken from PubChem BioAssay.

Structures are written as SMILES. The source made the active and inactive calls.

Test system in one assay: not listed separately
As to the kind of experiment: S. cerevisiae growth modulation with rapamycin, primary screen, strain BY4716, OD600, 96 h (AID 1091). Note: test concentration not given here. To be noted: higher = more signal, called active from +8 up or from −8 down.
Take `COCCOC(=O)N1C(=O)[C@@]2(c3cc(C#CC4=CCCCC4)ccc31)[C@H](c1ccccc1OCCO)N1[C@H](c3ccccc3)[C@H](c3ccccc3)OC(=O)[C@H]1[C@@H]2C(=O)N1CCc2cc(OC)c(OC)cc2C1`: the z-score is 3.63 (inactive). On to `CC[C@H]1C2=C3C(CC[C@H]4C(OCc5ccc(F)cc5C(F)(F)F)OC[C@](C)([C@@H]34)N(C(=O)OC(C)(C)C)C2)C2COC(=O)OCC21` (stereo not given in full), for which the z-score was 0.896 (inactive). Take `CO[C@H]1O[C@H](CO)[C@@H](OC(=O)Nc2ccccc2-c2ccccc2)[C@H](OC(=O)Nc2ccc3c(c2)OCO3)[C@@H]1OC(=O)Nc1ccc2c(c1)OCO2`: the z-score was 6.35 (inactive).

On to `COCCCNC(=O)[C@@]1(Sc2ccc(C)cc2)CC(=O)N(C2Cc3ccccc3C2)[C@@H]1c1ccc(CO)cc1I`, for which the z-score was 1.43 (inactive). Regarding `Cc1ccc(S[C@]2(C(=O)NCc3ccccc3)CC(=O)N(C(C)C)[C@@H]2c2ccc(CO)cc2I)cc1`, the z-score was 0.317 (inactive).

`CC(C)C(O)C1C=CC2C(=O)N(C)C(=O)C2N1N(c1ccccc1)c1ccccc1` (stereo not given): the z-score was 1.5 (inactive). `O=C1OCC=C[C@H]2OC34C=CCN(Cn5nnc6ccccc65)C(=O)[C@H]3N(CCCCCCO)C(=O)[C@@H]4[C@@H]12` (stereo not given in full): the z-score was -0.66 (inactive). `COC(=O)[C@@]1(Cc2ccccc2)[C@H]2c3cc(C(=O)N4CCCC4)n(Cc4cc(F)cc5c4OCOC5)c3C[C@H]2CN1C(=O)c1ccccc1`: the z-score is 0.509 (inactive).

With `O=C(O)[C@H](Cc1ccccc1)n1cc(-c2ccccn2)nn1`, the z-score is -0.609 (inactive). Same read-out and setting: the same measure for `CN(C)CCCNC(=O)[C@@]1(c2ccc([N+](=O)[O-])cc2)CC(=O)N(CC23CC4CC(CC(C4)C2)C3)[C@@H]1c1ccc(CO)cc1`: -4.03 (inactive); for `CCOC(=O)C[C@H]1[C@H](OC(=O)c2ccc(-c3ccccc3)cc2)[C@@H](NC(=O)c2ccc3ccccc3n2)c2cc(OCCCO)ccc2N1C(=O)c1ccccc1`: 0.976 (inactive). Same read-out and setting: for `CCOC(=O)C1=CC[C@@H](c2ccccc2)N(S(=O)(=O)c2ccc(C)cc2)C1` the value was 2.72 (inactive). Still for that read-out and setting: the same measure for `CCOC(=O)[C@H]1C/C=C/C[C@H](C(=O)OCC)C(=O)O[C@H]2[C@@H](OC)O[C@H](CO)[C@@H](OC(=O)Nc3ccc(OC)cc3)[C@@H]2OC1=O`: 3.56 (inactive); for `COC(=O)[C@H](Cc1ccccc1)N1CC(/C=C/C2CC2)=C[C@@H]1[C@@H](O)Cc1ccccc1`: 0.423 (inactive).

As for `Cc1ccc(F)cc1S(=O)(=O)N[C@@H]1CCN(Cc2ccc(Oc3ccccc3)cc2)C1`, the z-score is -3.22 (inactive).

For `COCCOC(=O)N1C(=O)[C@@]2(c3cc(C#Cc4ccc(OC)cc4)ccc31)[C@H](C(=O)NC[C@H](O)c1ccccc1)[C@H]1C(=O)O[C@H](c3ccccc3)[C@H](c3ccccc3)N1[C@@H]2c1ccc(O)cc1`, the z-score was 1.08 (inactive). Turning to `CN(C)CCCNC(=O)[C@@H]1c2ccccc2C(=O)N(CC23CC4CC(CC(C4)C2)C3)[C@H]1c1ccc(CO)cc1`, the z-score is -2.06 (inactive).

As to `CCOC(=O)[C@@H]1[C@@H]2C(=O)N(CC)C(=O)[C@@H]2C[C@@H]1Sc1ccccc1`, the z-score was 2.66 (inactive). Still for that read-out and setting: the same measure for `CC(C)C(=C=CC[C@@H](O)c1ccccc1OCCO)C[C@@H](O)COCc1ccccc1`: -3.68 (inactive).

The target in another assay is Torsin-1A-interacting protein 2 (Homo sapiens) (UniProt Q8NFQ8). Briefly: LULL1 binders on small-molecule microarray, primary screen, cell lysate, human LULL1 lysate, 635/667 nm fluorescence (AID 1092).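 Note: probe is lysate of COS7 cells overexpressing human LULL1; score merges per-feature 667 nm fluorescence with signal-to-noise.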 To be noted: hLULL1 lysate binding, 635 nm fluorescence, higher = more signal.
Sequence of Torsin-1A-interacting protein 2 (Homo sapiens) (Q8NFQ8 whole entry, looked up): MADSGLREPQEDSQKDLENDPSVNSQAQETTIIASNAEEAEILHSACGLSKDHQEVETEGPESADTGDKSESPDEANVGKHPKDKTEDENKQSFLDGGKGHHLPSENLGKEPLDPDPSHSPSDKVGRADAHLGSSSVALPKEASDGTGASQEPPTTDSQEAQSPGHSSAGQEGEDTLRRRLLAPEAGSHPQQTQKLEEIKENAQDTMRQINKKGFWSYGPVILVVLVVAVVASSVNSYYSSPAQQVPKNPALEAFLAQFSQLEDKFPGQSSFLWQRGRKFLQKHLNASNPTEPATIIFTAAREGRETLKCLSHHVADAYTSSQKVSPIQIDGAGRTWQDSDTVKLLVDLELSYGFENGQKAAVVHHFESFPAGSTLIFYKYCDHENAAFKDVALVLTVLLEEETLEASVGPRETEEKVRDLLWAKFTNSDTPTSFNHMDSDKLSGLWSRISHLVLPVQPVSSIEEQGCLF
For the compound `CC(C)C(O)C1C=CC2C(=O)N(C)C(=O)C2N1Nc1ccccc1` (stereo not given), the composite z-score came out at 3.3. Same read-out and setting: for `Cc1c(NC(=O)/C(C#N)=C/C=C/c2ccc(N(C)C)cc2)c(=O)n(-c2ccccc2)n1C` the value was 2.6; for `COc1cc(CO)cc(I)c1O[C@H]1C=C(C(=O)NCCO)C[C@@H](N(Cc2ccc(F)cc2)C(=O)C2CCCO2)[C@@H]1O` (stereo not given in full), -0.492.

`O=C1C[C@@](C(=O)NCC(F)(F)F)(c2ccc([N+](=O)[O-])cc2)[C@@H](c2ccc(CO)cc2)N1C1CCCCC1` registered a composite z-score of 3.48. Same read-out and setting: for `COC(=O)Cn1c(C(=O)N2CCCC2)cc2c1C[C@H]1CN(C(=O)c3ccccc3)[C@@](Cc3ccc(F)cc3)(C(=O)OC)[C@@H]21` the value was 2.03.

In turn, `O=C(CS)NCCCCCCNC(=O)[C@H]1C[C@H]2C(=O)N[C@@H](Cc3ccccc3)C(=O)N2[C@H]1c1cccc(OCCO)c1` registered a composite z-score of 2.81. On the same count and under the same terms, for `COc1cc2c(cc1OC)CN(C(=O)[C@H]1[C@@H]3C(=O)O[C@@H](c4ccccc4)[C@@H](c4ccccc4)N3[C@@H](c3ccc(OCCO)cc3)[C@]13C(=O)Nc1ccc(C#CC4(O)CCCCCC4)cc13)CC2` the value was 2.37.

In turn, `O=C1O[C@H](c2ccccc2)[C@H](c2ccccc2)N2[C@H]1[C@@H](C(=O)O)[C@]1(C(=O)Nc3ccccc31)[C@H]2c1ccc(O)cc1` registered a composite z-score of 1.87. On the same count and under the same terms, for `CC(=O)N1Cc2ccccc2C[C@]2(N=C(c3ccc(OCCCO)cc3)O[C@@H]2c2ccccc2)C1=O` the value was 3.07.

Consider `Cc1ccc(S[C@]2(C(=O)O)CC(=O)N(Cc3ccccc3Cl)[C@@H]2c2ccc(CO)cc2)cc1`, for which the composite z-score was 2.95. On the same count and under the same terms, for `COc1c(C)cc(-c2cc3c(c(-c4ccccc4)n2)[Si](C(C)C)(C(C)C)OC3)cc1C` the value was -0.495; for `O=C(CCCCCCC(=O)Nc1ccccc1)N/N=C/c1ccccc1`, -0.743. The same measure, in the same setting: for `CCOC(=O)C[C@H]1[C@H](OC(=O)Cc2ccc3c(c2)OCO3)[C@@H](NC(=O)C2CCCCC2)c2cc(OCCCO)ccc2N1C(=O)c1ccc2ccccc2n1` the value was 1.34; for `O=C(NC1CC1)[C@@H]1c2ccccc2C(=O)N(Cc2ccccc2)[C@H]1c1ccc(CO)cc1`, 2.63.

For the compound `NC(N)=NCc1cn(CCc2c[nH]c3ccccc23)nn1`, the composite z-score is 1.01. Same read-out and setting: the same measure for `COCCCNC(=O)[C@@]1(Sc2ccc(C)cc2)CC(=O)N(Cc2cc(C(F)(F)F)cc(C(F)(F)F)c2)[C@@H]1c1ccc(CO)cc1`: 1.46; for `O=C1O[C@@H](c2ccccc2)[C@@H](c2ccccc2)N2[C@@H](c3ccc(O)cc3)[C@]3(C(=O)Nc4ccc(C#CC5=CCCCC5)cc43)[C@@H](C(=O)N3CCN(c4ncccn4)CC3)[C@H]12`: 3.12; for `COCCOC(=O)N1C(=O)[C@@]2(c3cc(C#CC4=CCCCC4)ccc31)[C@H](c1ccccc1OCCO)N1[C@H](c3ccccc3)[C@H](c3ccccc3)OC(=O)[C@H]1[C@@H]2C(=O)N1CCc2cc(OC)c(OC)cc2C1`: 0.889. Same read-out and setting: for `CC[C@H]1C2=C3C(CC[C@H]4C(OCc5ccc(F)cc5C(F)(F)F)OC[C@](C)([C@@H]34)N(C(=O)OC(C)(C)C)C2)C2COC(=O)OCC21` (stereo not given in full) the value was 3.34; for `CO[C@H]1O[C@H](CO)[C@@H](OC(=O)Nc2ccccc2-c2ccccc2)[C@H](OC(=O)Nc2ccc3c(c2)OCO3)[C@@H]1OC(=O)Nc1ccc2c(c1)OCO2`, 3.16. Same read-out and setting: for `COCCCNC(=O)[C@@]1(Sc2ccc(C)cc2)CC(=O)N(C2Cc3ccccc3C2)[C@@H]1c1ccc(CO)cc1I` the value was -0.165; for `Cc1ccc(S[C@]2(C(=O)NCc3ccccc3)CC(=O)N(C(C)C)[C@@H]2c2ccc(CO)cc2I)cc1`, 1.73.

`CC(C)C(O)C1C=CC2C(=O)N(C)C(=O)C2N1N(c1ccccc1)c1ccccc1` (stereo not given) came in with a composite z-score of 2.17.

The compound `O=C1OCC=C[C@H]2OC34C=CCN(Cn5nnc6ccccc65)C(=O)[C@H]3N(CCCCCCO)C(=O)[C@@H]4[C@@H]12` (stereo not given in full) displayed a composite z-score of 1.29. For `COC(=O)[C@@]1(Cc2ccccc2)[C@H]2c3cc(C(=O)N4CCCC4)n(Cc4cc(F)cc5c4OCOC5)c3C[C@H]2CN1C(=O)c1ccccc1`, the composite z-score came to 3.29.

The compound `O=C(O)[C@H](Cc1ccccc1)n1cc(-c2ccccn2)nn1` gave a composite z-score of 0.524.

On to `CN(C)CCCNC(=O)[C@@]1(c2ccc([N+](=O)[O-])cc2)CC(=O)N(CC23CC4CC(CC(C4)C2)C3)[C@@H]1c1ccc(CO)cc1`, for which the composite z-score was 3.39. Same read-out and setting: the same measure for `CCOC(=O)C[C@H]1[C@H](OC(=O)c2ccc(-c3ccccc3)cc2)[C@@H](NC(=O)c2ccc3ccccc3n2)c2cc(OCCCO)ccc2N1C(=O)c1ccccc1`: 2.11. Still for that read-out and setting: the same measure for `CCOC(=O)C1=CC[C@@H](c2ccccc2)N(S(=O)(=O)c2ccc(C)cc2)C1`: 0.353; for `CCOC(=O)[C@H]1C/C=C/C[C@H](C(=O)OCC)C(=O)O[C@H]2[C@@H](OC)O[C@H](CO)[C@@H](OC(=O)Nc3ccc(OC)cc3)[C@@H]2OC1=O`: 2.03; for `COC(=O)[C@H](Cc1ccccc1)N1CC(/C=C/C2CC2)=C[C@@H]1[C@@H](O)Cc1ccccc1`: 1.66. Same read-out and setting: the same measure for `Cc1ccc(F)cc1S(=O)(=O)N[C@@H]1CCN(Cc2ccc(Oc3ccccc3)cc2)C1`: -0.367; for `COCCOC(=O)N1C(=O)[C@@]2(c3cc(C#Cc4ccc(OC)cc4)ccc31)[C@H](C(=O)NC[C@H](O)c1ccccc1)[C@H]1C(=O)O[C@H](c3ccccc3)[C@H](c3ccccc3)N1[C@@H]2c1ccc(O)cc1`: 2.49; for `CN(C)CCCNC(=O)[C@@H]1c2ccccc2C(=O)N(CC23CC4CC(CC(C4)C2)C3)[C@H]1c1ccc(CO)cc1`: 3.24.

For the compound `CCOC(=O)[C@@H]1[C@@H]2C(=O)N(CC)C(=O)[C@@H]2C[C@@H]1Sc1ccccc1`, the composite z-score is 1.69.

As for `CC(C)C(=C=CC[C@@H](O)c1ccccc1OCCO)C[C@@H](O)COCc1ccccc1`, the composite z-score is 1.16.
